PubChem BioAssay AID1159580 (chemical genetic matrix, 2015)
Where “and” joins values, the source holds several entries; their conditions need not be identical. Equal values may be shown once. About 2,000 (36%) of roughly 5,500 compounds were called active. Not shown: some 18% with an inconclusive outcome. No stated cut-off is given here; in the data, active means normalized growth mostly below about 0.91 (no sharp cut-off); inconclusive means no clear call, values can overlap the other calls; inactive means mostly above about 0.92. Some of the results follow.

Experiment: chemical genetic growth profiling, strain panel (AID 1159580);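 further: tested at 20 µM; growth read once vehicle control cultures reached saturation at 30 °C; 1 = growth at the plate median or of vehicle wells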
Details: S. cerevisiae deletion strains, growth OD

Measured: normalized growth

CCCCC(=O)O[C@]1(C(=O)CO)[C@@H](C)CC2C3CCC4=CC(=O)C=C[C@]4(C)[C@@]3(F)C(O)C[C@@]21C (stereo partly drawn)
inactive: locus YAL013W, strain DEP1, stronger effect = lower value 0.968 | locus YAL021C, strain ccr4, stronger effect = lower value 0.982 | locus YAL026C, strain drs2, stronger effect = lower value 1.01 | locus YAL030W, strain snc1, stronger effect = lower value 0.981 | locus YBL061C, strain skt5, stronger effect = lower value 0.978 | locus YBR009C, strain hhf1, stronger effect = lower value 0.99 | locus YBR021W, strain FUR4, stronger effect = lower value 0.986 | locus YBR023C, strain chs3, stronger effect = lower value 0.98 | locus YBR171W, strain sec66, stronger effect = lower value 0.941 | locus YBR229C, strain ROT2, stronger effect = lower value 0.99 | locus YBR231C, strain swc5, stronger effect = lower value 0.948 | locus YBR279W, strain paf1, stronger effect = lower value 0.991 | locus YCL011C, strain gbp2, stronger effect = lower value 0.99 | locus YCL016C, strain dcc1, stronger effect = lower value 1.01 | locus YCL029C, strain bik1, stronger effect = lower value 0.981 | locus YCL069W, strain vba3, stronger effect = lower value 0.989 | locus YCR088W, strain abp1, stronger effect = lower value 0.997 | locus YDL005C, strain med2, stronger effect = lower value 0.972 | locus YDL035C, strain GPR1, stronger effect = lower value 1.03 | locus YDL040C, strain nat1, stronger effect = lower value 0.975 | locus YDL074C, strain BRE1, stronger effect = lower value 0.979 | locus YDL101C, strain DUN1, stronger effect = lower value 0.961 | locus YDL134C, strain PPH21, stronger effect = lower value 1 | locus YDL185W, strain tfp1, stronger effect = lower value 0.97 | locus YDL192W, strain arf1, stronger effect = lower value 0.978 | locus YDR001C, strain nth1, stronger effect = lower value 0.986 | locus YDR069C, strain doa4, stronger effect = lower value 0.968 | locus YDR101C, strain arx1, stronger effect = lower value 0.998 | locus YDR137W, strain rgp1, stronger effect = lower value 0.979 | locus YDR159W, strain sac3, stronger effect = lower value 0.974 | locus YDR162C, strain NBP2, stronger effect = lower value 1.01 | locus YDR195W, strain ref2 0.963 | locus YDR297W, strain sur2, stronger effect = lower value 0.975 | locus YDR318W, strain mcm21, stronger effect = lower value 0.996 | locus YDR334W, strain swr1, stronger effect = lower value 0.988 | locus YDR335W, strain msn5, stronger effect = lower value 0.977 | locus YDR388W, stronger effect = lower value 0.982 | locus YDR392W, strain spt3, stronger effect = lower value 1.07 | locus YDR502C, strain sam2, stronger effect = lower value 0.988 | locus YEL003W, strain gim4, stronger effect = lower value 0.987 | locus YEL037C, strain rad23, stronger effect = lower value 0.991 | locus YEL061C, strain CIN8 (second series), stronger effect = lower value 0.991 | locus YEL061C, strain CIN8, stronger effect = lower value 0.995 | locus YER015W, strain faa2, stronger effect = lower value 0.979 | locus YER016W, strain bim1, stronger effect = lower value 1.02 | locus YER110C, stronger effect = lower value 0.982 | locus YER111C, strain swi4, stronger effect = lower value 0.968 | locus YER155C, strain BEM2 (second series), stronger effect = lower value 0.981 | locus YER155C, strain BEM2, stronger effect = lower value 1.01 | locus YER167W, strain BCK2, stronger effect = lower value 1.01 | locus YFR010W, strain ubp6, stronger effect = lower value 0.95 | locus YGL078C, strain dbp3, stronger effect = lower value 0.99 | locus YGL086W, strain mad1, stronger effect = lower value 0.982 | locus YGL167C, strain pmr1, stronger effect = lower value 0.959 | locus YGL173C, strain kem1, stronger effect = lower value 0.96 | locus YGL227W, strain vid30, stronger effect = lower value 0.97 | locus YGL240W, strain doc1, stronger effect = lower value 0.945 | locus YGL248W, strain PDE1, stronger effect = lower value 0.962 | locus YGL253W, strain hxk2, stronger effect = lower value 0.985 | locus YGR078C, strain PAC10, stronger effect = lower value 0.969 | locus YGR135W, strain pre9, stronger effect = lower value 0.977 | locus YGR252W, strain gcn5, stronger effect = lower value 1.02 | locus YHR013C, strain ard1, stronger effect = lower value 0.996 | locus YHR027C, strain rpn1, stronger effect = lower value 0.986 | locus YHR030C, strain SLT2, stronger effect = lower value 0.991 and 0.976 | locus YHR079C, strain IRE1 (second series), stronger effect = lower value 1 | locus YHR079C, strain IRE1, stronger effect = lower value 0.977 | locus YHR094C, strain hxt1, stronger effect = lower value 0.983 | locus YHR129C, strain ARP1, stronger effect = lower value 0.983 | locus YHR142W, strain chs7, stronger effect = lower value 0.943 | locus YHR200W, strain rpn10, stronger effect = lower value 0.992 | locus YIL066C, strain RNR3, stronger effect = lower value 1.01 | locus YIL073C, strain SPO22, stronger effect = lower value 1.01 | locus YIL125W, strain kgd1, stronger effect = lower value 0.97 | locus YIR030C, strain dcg1, stronger effect = lower value 0.992 | locus YJL092W, strain hpr5, stronger effect = lower value 0.976 | locus YJL095W, strain BCK1 (second series), stronger effect = lower value 0.982 | locus YJL095W, strain BCK1, stronger effect = lower value 0.888 and 0.991 | locus YJL115W, strain asf1, stronger effect = lower value 0.965 | locus YJL129C, strain trk1, stronger effect = lower value 0.943 | locus YJL134W, strain LCB3, stronger effect = lower value 0.994 | locus YJL154C, strain vps35, stronger effect = lower value 0.972 | locus YJL164C, strain tpk1, stronger effect = lower value 0.988 | locus YJL166W, strain qcr8, stronger effect = lower value 0.941 | locus YJL168C, strain set2, stronger effect = lower value 0.983 | locus YJL187C, strain SWE1 (second series), stronger effect = lower value 0.933 | locus YJR043C, strain POL32, stronger effect = lower value 1.03 | locus YJR066W, strain TOR1, stronger effect = lower value 0.958
